Rows were chosen to be rich in hits. Some 1.1% of all compounds tested hit in one or more screens of this group.
HTR5A ag: activates human HTR5A in OPRM1-OPRD1 agonist counter-screen; P47898; HTR5A agonist assay, luminescence, cell-based; activation, % at 9.3 µM; actives 0.61% (n = 340,000); in the data active = activation mostly above about 9.5%, no sharp cut-off; inactive = mostly below about 7.6%
Target sequence (P47898 whole entry, looked up): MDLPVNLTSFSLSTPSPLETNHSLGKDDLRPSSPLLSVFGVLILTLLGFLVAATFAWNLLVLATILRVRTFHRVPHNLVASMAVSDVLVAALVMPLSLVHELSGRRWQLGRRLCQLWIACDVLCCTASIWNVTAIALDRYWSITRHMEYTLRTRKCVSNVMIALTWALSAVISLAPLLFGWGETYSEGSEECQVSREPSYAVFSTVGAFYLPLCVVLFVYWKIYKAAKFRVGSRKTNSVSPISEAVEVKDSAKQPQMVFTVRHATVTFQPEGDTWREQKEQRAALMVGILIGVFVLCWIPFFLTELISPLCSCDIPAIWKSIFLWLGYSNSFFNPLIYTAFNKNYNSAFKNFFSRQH
MOR-DOR inv ag: inverse agonists of human mu-delta opioid receptor heterodimerization; P35372+P41143; cell-based MOR-DOR heterodimer luminescence, inverse agonism; inhibition, % at 9.3 µM; actives 0.21% (n = 340,000); in the data active = inhibition above about 22%, passing the limit was not always enough
HTR5A inv ag: HTR5A inverse agonism, opioid heterodimer counter-screen; inhibition, % at 9.3 µM; HTR5A cell line, luminescence; actives 0.083% (n = 340,000); P47898; AID 504634; in the data active = inhibition mostly above about 23%, no sharp cut-off; inactive = mostly below about 18%
MOR-DOR ag: OPRM1-OPRD1 heterodimerization agonism | P35372+P41143 | cells, luminescence | activation, % at 9.3 µM | actives 0.3% (n = 340,000) | AID 504326; in the data active = activation above about 18%
Large screens that a line does not name were inactive.

CC1=CC2C(C(O)CC3(C)C2CC(C)C32OCOC23COCO3)C2(C)C/C(=C\O)C(=O)C=C12 (configuration not stated)	HTR5A ag 31.3, MOR-DOR ag 25.6
Cc1ccc(S(=O)(=O)Nc2nc(C)c(C(=O)N/N=C/c3ccccc3)s2)cc1	HTR5A ag 13.1
CCCn1c(C)cc(C(=O)COC(=O)c2cc(S(=O)(=O)NCC(C)C)c(Cl)cc2Cl)c1C	HTR5A ag 13.5
O=C(Cc1ccccc1)c1ccc(N2CCOCC2)cc1	none
CCN(CC)C1CC(=O)N(c2cccc(Cl)c2)C1=O (configuration not stated)	none
COc1ccc(NC(=O)Nc2cccc3c2O[C@@H](CN(C)CC2CCCCC2)[C@@H](C)CN([C@H](C)CO)C3=O)cc1	none
CC(C)NC(=O)NC(=O)COC(=O)c1c2c(nc3ccccc13)CCC2	HTR5A ag 14
CCC(Oc1ccccc1)C(=O)Nc1ccccc1OC (configuration not stated)	none
Cn1c(SCC(=O)c2ccccc2)nc2cccnc21	HTR5A ag 9.7
Cc1ccc(-c2nnn(CC(=O)N(CC(=O)NC3CCCCC3)c3ccccc3F)n2)o1	none
C=CCOc1ccccc1CN(C(=O)CCl)c1ccc2c(c1)OCO2	HTR5A ag 53, MOR-DOR ag 45
COc1cccc(NC(=O)CSCC(=O)O)c1	HTR5A ag 13.7
Cc1ccc2nc(N(CCN(C)C)C(=O)c3ccc4c(c3)OCCO4)sc2c1	HTR5A ag 14
Cc1nn(C(C)C(=O)N2CCCC2)c(=O)c2nn(-c3ccccc3)c(C)c12 (configuration not stated)	none
O=C(/C=C/c1ccc(Cl)cc1)NCc1cccs1	HTR5A ag 13
OCC1(CCc2ccccc2)CCN(Cc2cc(Cl)ccc2O)CC1	none
Oc1ccccc1C=NN=C1c2ccccc2-c2ccccc21	none
CCN(CC)c1nc2ccccc2n2cnnc12	HTR5A ag 13
O=C(COc1ccccc1)N/N=C/c1ccc(O[C@@H]2O[C@H](CO)[C@@H](O)[C@H](O)[C@H]2O)cc1	HTR5A ag 13
COc1cccc(NC(=O)CSc2nnc(-c3cccs3)n2C)c1	HTR5A ag 10.3
COc1ccc2sc(N(CCCN(C)C)C(=O)c3ccc(S(=O)(=O)N4CCc5ccccc5C4)cc3)nc2c1	HTR5A ag 14, MOR-DOR ag 23
COc1ccccc1N/C=C(\C#N)c1nc2ccccc2[nH]1	HTR5A ag 13
CC(C)Oc1ccc(C(=O)Nc2ccc(Cl)c(S(=O)(=O)Nc3ccc(Cl)cc3)c2)cc1	HTR5A ag 12
O=C(NCc1ccc(F)cc1)C1CCC(CNS(=O)(=O)c2cccs2)CC1 (configuration not stated)	HTR5A ag 14
O=S(=O)(NCC(c1ccco1)N1CCCCC1)c1ccccc1C(F)(F)F (configuration not stated)	none
CC(C)n1c(N2CCN(C(=O)NCc3ccccc3)CC2)nc2ccccc21	HTR5A ag 10
O=C(CSc1cccc[n+]1[O-])c1ccc(Cl)s1	HTR5A ag 13
CCC(=O)N1CCc2cc(S(=O)(=O)N3CCCCCC3)ccc21	HTR5A ag 13
Cn1c(CN2CCCCC2)nc2cc(NC(=O)c3ccccc3Cl)ccc21	none
CCCS(=O)(=O)N1CCCC(C(=O)NCCCOC(C)C)C1 (configuration not stated)	none
CN(C(=O)COC(=O)C1COc2ccccc2O1)c1c(N)n(Cc2ccccc2)c(=O)[nH]c1=O (configuration not stated)	none
C=C(C)Cn1c(SCC)nc2ccccc2c1=O	HTR5A ag 12
CC(C)C(NC(=O)c1ccc(C(C)(C)C)cc1)C(=O)NCCc1ccccn1 (configuration not stated)	none
CC1CN(N=Cc2ccc([N+](=O)[O-])o2)C(=N)O1 (configuration not stated)	HTR5A ag 8.2
Cc1ccc(N=Cc2cc(Cc3ccccc3Cl)cc([N+](=O)[O-])c2O)c(O)c1	HTR5A ag 11.7
Fc1ccc(CN2CCN(C(c3ccccc3)c3ccccc3)CC2)cc1	none
CC1CCCN(C(=O)COC(=O)CNC(=O)c2ccc(Br)cc2)C1 (configuration not stated)	none
COC(=O)C1=C(C)NC(=O)/C1=C\c1ccco1	HTR5A ag 11
Cc1nnc(NC(=O)c2nc(S(=O)(=O)Cc3ccccc3)ncc2Cl)s1	HTR5A ag 10
O=C(NCc1ccc(Cl)cc1)C1CCCN(c2ncnc3c2nc2n3CCCCC2)C1 (configuration not stated)	HTR5A ag 12.9
COc1cccc(OCc2cc(C(=O)NCc3cnc4ccccn34)no2)c1	none
C=CC[C@H](CC(=O)N(CCO)Cc1ccccc1)C(=O)N[C@H](COC(=O)[C@@H](CC=C)Cc1ccc(F)cc1)Cc1ccccc1	none
O=C(NC(Cc1ccccc1)C(=O)NC1CC1)OCc1ccccc1 (configuration not stated)	HTR5A ag 12
C=CCC1CCC/C(=N\NS(=O)(=O)c2ccc(C)cc2)C1 (configuration not stated)	HTR5A ag 13.4
CCOC(=O)c1ccc(N=c2scc(C)n2CC)cc1	HTR5A ag 13
CN1CCN(S(=O)(=O)c2ccc(Br)c3ccccc23)CC1	HTR5A ag 11
CCn1c(SCC(=O)Nc2sccc2C(N)=O)nnc1C1CC1	HTR5A ag 13
Nc1ccc(N(CCO)CCO)cc1	HTR5A ag 12.3
Cc1ccc(NC(=O)COC(=O)C2CC2(Cl)Cl)cc1C (configuration not stated)	HTR5A ag 9.0
CCn1cc(C(=O)NCCCN2CCCC(C)C2)c(=O)c2cc(S(=O)(=O)N(C)C3CCCCC3)ccc21 (configuration not stated)	none
CCCCC1CC(=O)NC1(C(=O)OCC)C(=O)OCC (configuration not stated)	none
CC(NC(=O)c1ccc(F)cc1F)C1CC2CCC1C2 (configuration not stated)	none
CC1=CC(=O)C=C(C)C1=NOC(=O)/C=C\c1ccccc1	HTR5A ag 12.8
O=C(Cc1ccccc1)NCc1ccncc1	none
CC(=O)Nc1sc(N/N=C/c2ccccc2)nc1-c1ccc(C)cc1	HTR5A ag 12.7
CC(=O)SC1CC(=O)C=C2CCC3C4CCC(=O)OC4(C)CCC3C21C (configuration not stated)	none
CCn1nc(C(=O)OCC(=O)c2c[nH]c3ccccc23)c2ccccc2c1=O	none
COc1ccc(Cl)cc1NC(=O)c1cc(-c2ccccc2O)n[nH]1	none
COC(=O)CC1COc2ccccc2N1S(=O)(=O)c1ccc(Br)cc1 (configuration not stated)	none
O=S(=O)(Nc1ccc(-c2ccc3nncn3n2)cc1)c1ccccc1Cl	none
COc1cccc(/C=N/NC(=O)CCn2c3ccccc3c3ccccc32)c1	HTR5A ag 12
O=C(COc1ccc2ccc(=O)oc2c1)OCc1ccccc1	HTR5A ag 12
CCOc1ccccc1Nc1nc2ccccc2n2cnnc12	none
CCN=c1sc(C(=O)OC)cc(=O)n1CC	HTR5A ag 10.5
CCOC(=O)C1=C(O)/C(=C/c2ccc(-c3ccccc3C(=O)O)o2)SC1=Nc1ccc(C)cc1	HTR5A ag 12.7
